Source: ChEMBL document CHEMBL1961873, “Compounds: GSK PKIS; Assays: Nanosyn kinase panel” (2012)

Tests used:
[1] = target: Tyrosine-protein kinase CSK (Homo sapiens) (UniProt P41240); settings: at 1 µM;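 also: each value is an averaged inhibition reading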
[2] = target: T1, Discoidin domain-containing receptor 2 (Homo sapiens) (UniProt Q16832); settings: at 0.1 µM
T1 sequence (whole entry): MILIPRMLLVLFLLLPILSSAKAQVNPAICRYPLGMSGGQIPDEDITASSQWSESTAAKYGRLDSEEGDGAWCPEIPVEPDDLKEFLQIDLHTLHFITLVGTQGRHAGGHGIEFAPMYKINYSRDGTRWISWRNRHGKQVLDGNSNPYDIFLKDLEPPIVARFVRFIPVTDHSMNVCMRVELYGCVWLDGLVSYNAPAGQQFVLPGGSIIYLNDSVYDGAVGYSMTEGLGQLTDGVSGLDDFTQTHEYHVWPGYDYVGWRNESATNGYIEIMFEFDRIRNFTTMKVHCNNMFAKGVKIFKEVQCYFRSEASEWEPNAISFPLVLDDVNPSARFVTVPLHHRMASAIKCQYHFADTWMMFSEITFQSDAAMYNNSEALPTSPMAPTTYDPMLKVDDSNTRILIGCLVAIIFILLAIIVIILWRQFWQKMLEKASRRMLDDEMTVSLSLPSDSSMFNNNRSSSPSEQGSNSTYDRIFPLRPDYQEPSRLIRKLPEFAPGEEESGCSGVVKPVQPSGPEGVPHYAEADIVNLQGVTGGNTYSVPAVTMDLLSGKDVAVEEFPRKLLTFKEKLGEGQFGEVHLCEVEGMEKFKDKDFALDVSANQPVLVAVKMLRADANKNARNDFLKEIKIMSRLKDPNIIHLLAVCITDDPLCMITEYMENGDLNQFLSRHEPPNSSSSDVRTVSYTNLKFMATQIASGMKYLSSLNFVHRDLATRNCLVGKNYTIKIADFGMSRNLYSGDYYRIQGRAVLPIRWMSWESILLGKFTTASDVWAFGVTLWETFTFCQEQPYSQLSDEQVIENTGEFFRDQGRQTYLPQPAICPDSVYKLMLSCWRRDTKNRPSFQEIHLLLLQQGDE

[3] = target: T1, Discoidin domain-containing receptor 2 (Homo sapiens); settings: at 1 µM
[4] = target: Epidermal growth factor receptor (Homo sapiens) (UniProt P00533); settings: at 0.1 µM
[5] = target: Epidermal growth factor receptor (Homo sapiens) (UniProt P00533); settings: at 1 µM
[6] = system: Epidermal growth factor receptor (Homo sapiens), P00533 [L858R]; settings: at 0.1 µM
[7] = system: Epidermal growth factor receptor (Homo sapiens), P00533 [L858R]; settings: at 1 µM
[8] = system: Epidermal growth factor receptor (Homo sapiens), P00533 [L861Q]; settings: at 0.1 µM
[9] = system: Epidermal growth factor receptor (Homo sapiens), P00533 [L861Q]; settings: at 1 µM
[10] = system: Epidermal growth factor receptor (Homo sapiens), P00533 [T790M]; settings: at 0.1 µM
Epidermal growth factor receptor (Homo sapiens), P00533 [T790M], sequence (P00533 whole entry T790M): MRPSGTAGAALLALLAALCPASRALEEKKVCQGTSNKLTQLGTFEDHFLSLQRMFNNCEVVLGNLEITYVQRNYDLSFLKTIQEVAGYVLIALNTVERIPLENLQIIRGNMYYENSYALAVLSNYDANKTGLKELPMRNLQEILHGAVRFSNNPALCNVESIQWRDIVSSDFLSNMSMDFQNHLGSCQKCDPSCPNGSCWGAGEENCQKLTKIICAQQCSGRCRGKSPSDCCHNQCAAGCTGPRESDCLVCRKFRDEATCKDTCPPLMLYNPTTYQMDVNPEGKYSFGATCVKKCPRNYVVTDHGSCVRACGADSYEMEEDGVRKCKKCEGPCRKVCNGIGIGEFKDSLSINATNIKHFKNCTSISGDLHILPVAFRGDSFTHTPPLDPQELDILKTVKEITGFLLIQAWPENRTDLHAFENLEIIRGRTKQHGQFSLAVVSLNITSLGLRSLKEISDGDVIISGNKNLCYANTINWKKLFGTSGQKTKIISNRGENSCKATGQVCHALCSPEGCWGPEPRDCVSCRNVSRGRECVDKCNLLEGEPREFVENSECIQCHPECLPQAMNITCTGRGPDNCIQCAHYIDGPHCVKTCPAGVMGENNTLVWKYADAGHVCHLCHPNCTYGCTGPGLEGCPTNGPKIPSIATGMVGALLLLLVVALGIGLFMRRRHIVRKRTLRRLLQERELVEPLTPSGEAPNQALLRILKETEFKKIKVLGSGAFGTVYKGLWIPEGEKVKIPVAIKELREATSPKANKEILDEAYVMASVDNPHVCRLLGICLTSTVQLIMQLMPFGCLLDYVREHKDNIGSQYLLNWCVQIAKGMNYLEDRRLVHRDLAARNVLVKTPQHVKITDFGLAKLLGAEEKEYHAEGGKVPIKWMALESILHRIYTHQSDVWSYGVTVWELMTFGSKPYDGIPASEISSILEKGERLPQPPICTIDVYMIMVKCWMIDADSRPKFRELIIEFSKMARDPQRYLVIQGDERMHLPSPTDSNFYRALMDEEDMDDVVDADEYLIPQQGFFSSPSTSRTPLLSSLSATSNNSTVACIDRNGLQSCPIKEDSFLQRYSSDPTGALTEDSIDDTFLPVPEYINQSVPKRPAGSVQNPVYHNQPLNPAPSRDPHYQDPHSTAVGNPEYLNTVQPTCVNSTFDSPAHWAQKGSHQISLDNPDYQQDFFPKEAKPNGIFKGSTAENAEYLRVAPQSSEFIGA

Epidermal growth factor receptor (Homo sapiens), sequence (P00533 whole entry): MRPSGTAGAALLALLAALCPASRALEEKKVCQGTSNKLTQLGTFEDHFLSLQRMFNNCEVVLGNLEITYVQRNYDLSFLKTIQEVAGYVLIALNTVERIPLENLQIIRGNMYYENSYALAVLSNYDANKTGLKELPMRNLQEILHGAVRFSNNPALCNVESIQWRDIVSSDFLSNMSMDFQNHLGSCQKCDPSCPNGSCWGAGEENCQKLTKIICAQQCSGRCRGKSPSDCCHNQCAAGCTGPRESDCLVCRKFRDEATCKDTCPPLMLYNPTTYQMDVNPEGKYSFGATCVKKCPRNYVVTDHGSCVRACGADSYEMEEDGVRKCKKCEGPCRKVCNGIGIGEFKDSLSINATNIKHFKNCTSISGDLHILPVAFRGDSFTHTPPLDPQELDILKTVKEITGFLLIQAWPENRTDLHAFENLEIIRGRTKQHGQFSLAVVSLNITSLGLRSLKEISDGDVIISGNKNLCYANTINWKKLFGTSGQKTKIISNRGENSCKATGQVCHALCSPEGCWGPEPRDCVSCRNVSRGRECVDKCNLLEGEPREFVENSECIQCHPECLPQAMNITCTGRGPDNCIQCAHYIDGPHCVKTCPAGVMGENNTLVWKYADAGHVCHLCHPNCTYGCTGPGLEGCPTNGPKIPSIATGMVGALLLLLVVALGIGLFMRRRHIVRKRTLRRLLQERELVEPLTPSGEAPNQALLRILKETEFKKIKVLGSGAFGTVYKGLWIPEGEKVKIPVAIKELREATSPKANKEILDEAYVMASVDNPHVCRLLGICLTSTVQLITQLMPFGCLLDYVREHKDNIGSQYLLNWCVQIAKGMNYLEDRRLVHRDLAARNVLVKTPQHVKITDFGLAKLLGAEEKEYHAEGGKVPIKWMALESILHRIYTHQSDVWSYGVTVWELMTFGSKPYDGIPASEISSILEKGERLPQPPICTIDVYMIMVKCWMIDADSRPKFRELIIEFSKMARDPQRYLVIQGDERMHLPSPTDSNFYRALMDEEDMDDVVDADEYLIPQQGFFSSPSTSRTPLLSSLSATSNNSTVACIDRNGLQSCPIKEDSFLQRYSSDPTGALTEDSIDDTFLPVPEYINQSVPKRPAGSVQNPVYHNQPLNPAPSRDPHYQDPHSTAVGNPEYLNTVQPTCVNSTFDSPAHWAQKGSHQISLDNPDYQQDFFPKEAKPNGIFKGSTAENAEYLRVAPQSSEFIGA
Epidermal growth factor receptor (Homo sapiens), P00533 [L858R], sequence (P00533 whole entry L858R): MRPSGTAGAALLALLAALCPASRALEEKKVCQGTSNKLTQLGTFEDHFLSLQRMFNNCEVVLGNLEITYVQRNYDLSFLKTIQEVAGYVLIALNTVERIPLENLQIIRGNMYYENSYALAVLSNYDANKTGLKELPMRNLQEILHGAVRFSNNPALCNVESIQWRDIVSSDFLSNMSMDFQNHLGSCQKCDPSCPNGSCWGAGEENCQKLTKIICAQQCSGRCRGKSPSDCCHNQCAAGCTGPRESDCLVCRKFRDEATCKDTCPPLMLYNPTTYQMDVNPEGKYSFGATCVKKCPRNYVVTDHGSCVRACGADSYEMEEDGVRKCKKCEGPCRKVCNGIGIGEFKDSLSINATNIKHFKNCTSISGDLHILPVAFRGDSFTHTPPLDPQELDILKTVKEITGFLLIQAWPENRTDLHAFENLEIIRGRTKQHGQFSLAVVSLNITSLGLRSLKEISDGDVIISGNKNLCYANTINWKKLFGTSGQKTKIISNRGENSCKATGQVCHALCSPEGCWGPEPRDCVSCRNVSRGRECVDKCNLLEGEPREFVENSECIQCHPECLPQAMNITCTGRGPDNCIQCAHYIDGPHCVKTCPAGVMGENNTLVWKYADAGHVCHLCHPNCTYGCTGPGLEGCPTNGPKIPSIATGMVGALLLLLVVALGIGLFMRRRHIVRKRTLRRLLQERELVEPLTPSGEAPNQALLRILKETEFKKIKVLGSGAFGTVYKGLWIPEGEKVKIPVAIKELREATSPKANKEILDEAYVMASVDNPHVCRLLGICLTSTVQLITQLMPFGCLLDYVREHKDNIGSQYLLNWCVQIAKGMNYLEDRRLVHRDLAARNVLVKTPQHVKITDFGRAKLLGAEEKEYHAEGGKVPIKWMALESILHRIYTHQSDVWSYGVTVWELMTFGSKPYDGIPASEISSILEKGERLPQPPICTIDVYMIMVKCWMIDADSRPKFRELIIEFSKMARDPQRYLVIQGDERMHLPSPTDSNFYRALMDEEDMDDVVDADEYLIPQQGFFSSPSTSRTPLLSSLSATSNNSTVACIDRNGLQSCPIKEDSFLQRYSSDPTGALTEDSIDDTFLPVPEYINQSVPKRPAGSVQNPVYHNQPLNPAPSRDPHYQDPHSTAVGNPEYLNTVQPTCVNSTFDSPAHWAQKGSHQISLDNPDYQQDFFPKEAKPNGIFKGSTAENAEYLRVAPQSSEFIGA
Tyrosine-protein kinase CSK (Homo sapiens), sequence (P41240 2-450 limits assumed): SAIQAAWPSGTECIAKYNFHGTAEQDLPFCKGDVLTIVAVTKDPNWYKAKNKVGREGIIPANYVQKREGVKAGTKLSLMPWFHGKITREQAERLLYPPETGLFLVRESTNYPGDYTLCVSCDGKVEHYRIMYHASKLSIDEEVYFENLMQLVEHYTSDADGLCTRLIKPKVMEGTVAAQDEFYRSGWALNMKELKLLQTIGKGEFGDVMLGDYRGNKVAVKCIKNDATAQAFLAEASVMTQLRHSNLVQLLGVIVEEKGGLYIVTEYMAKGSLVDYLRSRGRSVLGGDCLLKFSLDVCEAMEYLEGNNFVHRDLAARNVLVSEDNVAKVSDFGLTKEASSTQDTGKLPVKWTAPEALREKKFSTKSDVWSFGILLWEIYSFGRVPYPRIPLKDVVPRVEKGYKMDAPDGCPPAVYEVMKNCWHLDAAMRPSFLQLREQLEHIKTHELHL

SMILES | inhibition [1] | inhibition [2] | inhibition [3] | inhibition [4] | inhibition [5] | inhibition [6] | inhibition [7] | inhibition [8] | inhibition [9] | inhibition [10]
CCn1c(-c2nonc2N)nc2c(C#CC(C)(C)O)nc(OC[C@H](N)c3ccccc3)cc21 | 2.13% | 1.12% | 1.65% | 2.01% | 13.4% | 1.93% | 1.86% | -0.13% | 2.36% | 1.22%
COc1cc2c(cc1Nc1nc(Nc3ccsc3C(N)=O)c3cc[nH]c3n1)N(C(=O)CN(C)C)CCC2(C)C | 0.65% | 4.88% | 1.72% | 1.56% | 9.19% | 5.69% | 33.1% | 1.86% | 14.5% | 26.6%
c1ccc(-c2nc3n(c2-c2ccc4c(c2)OCO4)CCC3)nc1 | 1.76% | 0.99% | 0.78% | 1.53% | 0.21% | 0.88% | -1.2% | 0.86% | 1.07% | 0.12%
COc1ccc(-c2nn3ncccc3c2-c2ccnc(Nc3ccc4c(c3)OCCO4)n2)cc1 | 2.25% | 17.7% | 79.8% | 0.51% | 34.1% | 8.22% | 57.4% | 5.78% | 34.3% | 0.7%
NS(=O)(=O)c1ccc(N/N=C2\C(=O)Nc3ccc4ncccc4c32)cc1 | 9.03% | 0.92% | 6.09% | 0.87% | 6.7% | 1.35% | 2.75% | 1.5% | -1.33% | 1.15%
COc1ccc(-c2cc3c(N)ncnc3o2)cc1 | -0.98% | -0.42% | 0.02% | 0.82% | 2% | 0.82% | -0.02% | -0.61% | -1.15% | -2.23%
Nc1nc(-c2cccc(Cl)c2)c(-c2ccc3ncccc3n2)s1 | 6.75% | -0.28% | -6.1% | 0.13% | 6.93% | 0.4% | 15.8% | 3.07% | 10.1% | 3.5%
Clc1ccc(-c2nn3ncccc3c2-c2ccnc(Nc3ccccc3)n2)cc1 | 5.89% | 3% | 76.7% | 13.2% | 61.7% | 43.5% | 87.6% | 12% | 58.5% | 1.98%
CC1=C(C(=O)Nc2cc(Cl)c3[nH]ncc3c2)C(c2ccc(C(F)(F)F)cc2)CC(=O)N1 (stereo not given) | 2.47% | 1.75% | 1.35% | -1.31% | 5.03% | 2.16% | 7.45% | 2.03% | 2.45% | 1.57%
CCOc1ccc2c(-c3ccnc(Nc4cccc(C(F)(F)F)c4)n3)cnn2n1 | 1.6% | 4.46% | 6.02% | 0.09% | 1.97% | 0.87% | -1.72% | 1.44% | -0.42% | -0.02%
Cc1ccc2c(-c3ccnc(Nc4ccccc4)n3)c(-c3ccc(F)cc3)nn2n1 | 14.5% | 31.2% | 83.3% | 47.1% | 78.4% | 85.8% | 97.4% | 51.8% | 87.8% | 8.63%
c1ccc(COc2ccc(Nc3ncnc4ccc(-c5ccco5)cc34)cc2)cc1 | 1.89% | 0.26% | 1.14% | 64.3% | 86.1% | 9.89% | 39.4% | 22.1% | 36.1% | 1.47%
NS(=O)(=O)c1ccc(Nc2ncc(-c3ccccc3)o2)cc1 | 5.89% | 1.76% | 4.71% | 1.02% | 1.18% | 2.83% | 6.04% | 2.61% | 2.73% | 0.68%
CS(=O)(=O)CCNCc1ccc(-c2ccc3ncnc(Nc4ccc(OCc5ccccc5)c(C(F)(F)F)c4)c3c2)o1 | 3.7% | 1.76% | 1.84% | 12.5% | 71.2% | 9.52% | 50.1% | 17.8% | 41.7% | 2.35%
COC(=O)c1sc(-n2cnc3cc(OC)c(OC)cc32)cc1OCc1ccccc1C(F)(F)F | 0.42% | 2.46% | 2.44% | -0.33% | 2.22% | 1.6% | 6.95% | 3.31% | 0.15% | 1.36%
COc1cccc(-c2c[nH]c3c(N/N=C/c4ccncc4)ncnc23)c1 | 17.3% | 3.82% | 14.8% | 7.02% | 41.9% | 30.4% | 82.3% | 8.35% | 45.4% | 1.02%
